Test results reported in PubChem BioAssay (NCI).
Where “and” joins values, the source holds several entries; their conditions need not be identical. Equal entries are not always repeated. The panel holds about 79,000 compounds, 15% with a hit somewhere; the sample as a whole holds those more often. Where a structure was tested more than once in an assay, its records may differ in their call. Calls of active or inactive are those of the source. No stated cut-off is given here; in the data, active means growth inhibition above about 70%; inactive means the rest.

Key:
[1] = NCI Yeast Anticancer Drug Screen. Data for the mec2-1 strain (AID 157); settings: S. cerevisiae mec2-1 strain, stronger effect = higher value
Summary of the method: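 Strain: mec2-1 (DNA repair/cell cycle alteration). Compound exposure, then growth measured; inhibition expressed relative to vehicle.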

[2] = NCI Yeast Anticancer Drug Screen. Data for the rad14 strain (AID 159);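 further: 0% = growth of vehicle-treated control cultures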; settings: S. cerevisiae rad14 strain growth inhibition, stronger effect = higher value
Summary of the method: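 Growth inhibition vs vehicle controls; genetically altered yeast strain (DNA damage repair defect) treated with test compounds.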

[3] = NCI Yeast Anticancer Drug Screen. Data for the sgs1 mgt1 strain (AID 161);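 further: 0% = growth of cultures given vehicle only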; settings: S. cerevisiae sgs1 mgt1 strain, stronger effect = higher value
Summary of the method: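 Genetically altered yeast, compound exposure, growth inhibition relative to vehicle.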

[4] = NCI Yeast Anticancer Drug Screen. Data for the CLN2oe strain (AID 163);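 further: 0% = growth of vehicle-only control cultures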; settings: S. cerevisiae CLN2oe strain, stronger effect = higher value
Summary of the method: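 Growth of a genetically modified yeast strain is measured after compound exposure and compared with cultures given vehicle alone.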

[5] = NCI Yeast Anticancer Drug Screen. Data for the cln2 rad14 strain (AID 165);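 further: 0% = growth equal to vehicle treated cultures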; settings: S. cerevisiae cln2 rad14 strain, stronger effect = higher value
Summary of the method: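 Compounds are applied to the cln2 rad14 yeast strain, and growth is then compared with that of vehicle-treated cultures to give inhibition.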

[6] = NCI Yeast Anticancer Drug Screen. Data for the bub3 strain (AID 167); settings: S. cerevisiae bub3 mutant strain, stronger effect = higher value
Summary of the method: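 Readout: yeast growth inhibition, expressed relative to vehicle-only wells. The test organism is a mutant strain from a panel with lesions in DNA repair or checkpoint genes.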

[7] = NCI Yeast Anticancer Drug Screen. Data for the wt2 strain (AID 169);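 further: 0% = growth of vehicle-treated yeast cultures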; settings: S. cerevisiae wt2 strain growth inhibition, stronger effect = higher value
Summary of the method: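 This strain belongs to a panel of yeast strains with defined genetic alterations in DNA damage repair or cell cycle control. Compounds are applied, and growth inhibition is measured against vehicle-treated cultures.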

[8] = NCI Yeast Anticancer Drug Screen. Data for the mlh1 strain (AID 171);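 further: 0% = growth of vehicle-treated control cultures of the same strain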; settings: S. cerevisiae mlh1 strain growth inhibition, stronger effect = higher value
Summary of the method: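 Growth of the mutant yeast strain after compound exposure, expressed as inhibition relative to vehicle-only controls.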

[9] = NCI Yeast Anticancer Drug Screen. Data for the sgs1 strain (AID 173);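 further: 0% = growth of vehicle-only control cultures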; settings: S. cerevisiae sgs1 mutant, stronger effect = higher value
Summary of the method: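 Growth of a yeast strain bearing a defined genetic alteration is measured after compound treatment. Inhibition is expressed relative to vehicle-only controls.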

[10] = NCI Yeast Anticancer Drug Screen. Data for the mlh1 rad18 strain (AID 175); settings: S. cerevisiae mlh1 rad18 strain growth inhibition, stronger effect = higher value
Summary of the method: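 Read-out is yeast growth inhibition, calculated against vehicle-only controls. The compound was applied to a strain engineered with DNA damage repair alterations.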

[11] = NCI Yeast Anticancer Drug Screen. Data for the rad18 strain (AID 177); settings: S. cerevisiae rad18 mutant growth inhibition, stronger effect = higher value
Summary of the method: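 Growth of the mutant yeast strain after compound exposure, normalised to vehicle-only cultures.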

[12] = NCI Yeast Anticancer Drug Screen. Data for the rad52 strain (AID 147);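 further: 0% = growth of vehicle-treated control cultures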; settings: S. cerevisiae rad52 mutant growth inhibition, stronger effect = higher value
Summary of the method: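 Compounds are applied to a genetically defined yeast strain lacking normal DNA damage repair, and inhibition of growth is expressed relative to cultures given vehicle only.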

[13] = NCI Yeast Anticancer Drug Screen. Data for the wt1 strain (AID 149);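 further: 0% = growth of vehicle-treated wt1 cultures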; settings: S. cerevisiae wt1 strain (SPY 50644) growth inhibition, stronger effect = higher value
Summary of the method: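 Growth inhibition read against vehicle controls after compound exposure of the wt1 yeast strain.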

[14] = NCI Yeast Anticancer Drug Screen. Data for the rad50EPP+ strain (AID 151);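 further: 0% = growth of vehicle-treated control cultures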; settings: S. cerevisiae rad50 mutant strain, stronger effect = higher value
Summary of the method: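 Compounds were applied to the rad50EPP+ yeast strain, which bears a defined DNA repair alteration, and growth inhibition was determined relative to vehicle-treated cultures.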

[15] = NCI Yeast Anticancer Drug Screen. Data for the mgt1 strain (AID 153); settings: S. cerevisiae mgt1 mutant growth inhibition, stronger effect = higher value
Summary of the method: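 Strain: mgt1 yeast, one of a set carrying defined DNA damage repair or cell cycle control alterations. Compound-treated growth compared with vehicle.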

[16] = NCI Yeast Anticancer Drug Screen. Data for the rad50 strain (AID 155);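 further: 0% = growth of vehicle-only cultures of the same strain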; settings: S. cerevisiae rad50 strain growth inhibition, stronger effect = higher value
Summary of the method: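 Readout: growth inhibition relative to vehicle-treated cultures. Compound exposure was carried out in a genetically defined yeast strain deficient in DNA damage repair.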

[17] = at 5.0 µM (retest, dose inferred, filed as 0.5)
[18] = at 50.0 µM (retest, dose inferred, filed as 5.0)

CCc1cc(O)c(Cl)c(C)c1Cl
growth inhibition [1, 17]: 44% (inactive) | growth inhibition ([1]; at 11.0 µM): -13% (inactive) | growth inhibition ([1]; at 33.0 µM): 3% (inactive) | growth inhibition [1, 18]: 86% (active) | growth inhibition ([1]; at 50.0 µM): 34.9% (inactive) | growth inhibition ([1]; at 100.0 µM): 73% (active) | growth inhibition ([2]; at 1.2 µM): 9% (inactive) | growth inhibition ([2]; at 3.7 µM): -5% (inactive) | growth inhibition ([2]; at 11.0 µM): -8% (inactive) | growth inhibition ([2]; at 33.0 µM): 34% (inactive) | growth inhibition ([2]; at 100.0 µM): 90% (active) | growth inhibition [3, 17]: -9% (inactive) | growth inhibition [3, 18]: 33% (inactive) | growth inhibition ([3]; at 50.0 µM): 45.5% (inactive) | growth inhibition ([4]; at 1.2 µM): 18% (inactive) | growth inhibition ([4]; at 3.7 µM): -21% (inactive) | growth inhibition ([4]; at 11.0 µM): 1% (inactive) | growth inhibition ([4]; at 33.0 µM): 28% (inactive) | growth inhibition ([4]; at 100.0 µM): 71% (active) | growth inhibition [5, 17]: 46% (inactive) | growth inhibition [5, 18]: 70% (active) | growth inhibition ([5]; at 50.0 µM): 35% (inactive) | growth inhibition ([6]; at 1.2 µM): -11% (inactive) | growth inhibition ([6]; at 3.7 µM): 11% (inactive) | growth inhibition [6, 17]: 21% (inactive) | growth inhibition ([6]; at 11.0 µM): 5% (inactive) | growth inhibition ([6]; at 33.0 µM): 31% (inactive) | growth inhibition [6, 18]: 49% (inactive) | growth inhibition ([6]; at 50.0 µM): 69.5% (inactive) | growth inhibition ([6]; at 100.0 µM): 85% (active) | growth inhibition ([7]; at 1.2 µM): -33% (inactive) | growth inhibition ([7]; at 3.7 µM): -29% (inactive) | growth inhibition ([7]; at 11.0 µM): -25% (inactive) | growth inhibition ([7]; at 33.0 µM): 20% (inactive) | growth inhibition ([7]; at 100.0 µM): 90% (active) | growth inhibition ([8]; at 1.2 µM): 18% (inactive) | growth inhibition ([8]; at 3.7 µM): 5% (inactive) | growth inhibition ([8]; at 11.0 µM): 17% (inactive) | growth inhibition ([8]; at 33.0 µM): 40% (inactive) | growth inhibition ([8]; at 100.0 µM): 81% (active) | growth inhibition ([9]; at 1.2 µM): -4% (inactive) | growth inhibition ([9]; at 3.7 µM): 6% (inactive) | growth inhibition ([9]; at 11.0 µM): 1% (inactive) | growth inhibition ([9]; at 33.0 µM): 44% (inactive) | growth inhibition ([9]; at 100.0 µM): 92% (active) | growth inhibition [10, 17]: 48% (inactive) | growth inhibition [10, 18]: 93% (active) | growth inhibition ([10]; at 50.0 µM): 13.9% (inactive) | growth inhibition ([11]; at 1.2 µM): -14% (inactive) | growth inhibition ([11]; at 3.7 µM): -30% (inactive) | growth inhibition ([11]; at 11.0 µM): -40% (inactive) | growth inhibition ([11]; at 33.0 µM): -27% (inactive) | growth inhibition ([11]; at 100.0 µM): 63% (inactive)

O=C1Nc2ccccc2/C1=C/c1ccccc1
growth inhibition ([12]; at 1.2 µM): -2% (inactive) | growth inhibition ([12]; at 3.7 µM): -1% (inactive) | growth inhibition ([12]; at 11.0 µM): 7% (inactive) | growth inhibition ([12]; at 33.0 µM): 37% (inactive) | growth inhibition ([12]; at 100.0 µM): 80% (active) | growth inhibition ([13]; at 1.2 µM): -1% (inactive) | growth inhibition ([13]; at 3.7 µM): -2% (inactive) | growth inhibition ([13]; at 11.0 µM): 0% (inactive) | growth inhibition ([13]; at 33.0 µM): 6% (inactive) | growth inhibition ([13]; at 100.0 µM): 34% (inactive) | growth inhibition ([14]; at 1.2 µM): 0% (inactive) | growth inhibition ([14]; at 3.7 µM): 1% (inactive) | growth inhibition ([14]; at 11.0 µM): 10% (inactive) | growth inhibition ([14]; at 33.0 µM): 35% (inactive) | growth inhibition ([14]; at 100.0 µM): 53% (inactive) | growth inhibition ([15]; at 1.2 µM): -6% (inactive) | growth inhibition ([15]; at 3.7 µM): -22% (inactive) | growth inhibition ([15]; at 11.0 µM): -8% (inactive) | growth inhibition ([15]; at 33.0 µM): 17% (inactive) | growth inhibition ([15]; at 100.0 µM): 71% (active) | growth inhibition ([16]; at 1.2 µM): -3% (inactive) | growth inhibition ([16]; at 3.7 µM): 1% (inactive) | growth inhibition [16, 17]: -113% (inactive) and -24% (inactive) | growth inhibition ([16]; at 11.0 µM): 3% (inactive) | growth inhibition ([16]; at 33.0 µM): 39% (inactive) | growth inhibition [16, 18]: -9% (inactive) and 10% (inactive) | growth inhibition ([16]; at 50.0 µM): 81.6% (active) and 98% (active) | growth inhibition ([16]; at 100.0 µM): 82% (active) | growth inhibition ([1]; at 1.2 µM): -3% (inactive) | growth inhibition ([1]; at 3.7 µM): -5% (inactive) | growth inhibition [1, 17]: -53% (inactive) and -11% (inactive) | growth inhibition ([1]; at 11.0 µM): -8% (inactive) | growth inhibition ([1]; at 33.0 µM): 4% (inactive) | growth inhibition [1, 18]: -56% (inactive) and 30% (inactive) | growth inhibition ([1]; at 50.0 µM): 66.6% (inactive) and 97.2% (active) | growth inhibition ([1]; at 100.0 µM): 51% (inactive) | growth inhibition ([2]; at 1.2 µM): -4% (inactive) | growth inhibition ([2]; at 3.7 µM): 6% (inactive) | growth inhibition ([2]; at 11.0 µM): -2% (inactive) | growth inhibition ([2]; at 33.0 µM): 14% (inactive) | growth inhibition ([2]; at 100.0 µM): 73% (active) | growth inhibition [3, 17]: -69% (inactive) and -10% (inactive) | growth inhibition [3, 18]: -52% (inactive) and 29% (inactive) | growth inhibition ([3]; at 50.0 µM): 57.1% (inactive) and 96.2% (active) | growth inhibition ([4]; at 1.2 µM): -9% (inactive) | growth inhibition ([4]; at 3.7 µM): -9% (inactive) | growth inhibition ([4]; at 11.0 µM): -12% (inactive) | growth inhibition ([4]; at 33.0 µM): -1% (inactive) | growth inhibition ([4]; at 100.0 µM): 17% (inactive) | growth inhibition [5, 17]: -67% (inactive) and -49% (inactive) | growth inhibition [5, 18]: -83% (inactive) and -8% (inactive) | growth inhibition ([5]; at 50.0 µM): -40.7% (inactive) and 70.8% (active) | growth inhibition ([6]; at 1.2 µM): -9% (inactive) | growth inhibition ([6]; at 3.7 µM): -14% (inactive) | growth inhibition [6, 17]: -46% (inactive) and -21% (inactive) | growth inhibition ([6]; at 11.0 µM): -5% (inactive) | growth inhibition ([6]; at 33.0 µM): 9% (inactive) | growth inhibition [6, 18]: -62% (inactive) and 22% (inactive) | growth inhibition ([6]; at 50.0 µM): 15.8% (inactive) and 98% (active) | growth inhibition ([6]; at 100.0 µM): 51% (inactive) | growth inhibition ([7]; at 1.2 µM): -3% (inactive) | growth inhibition ([7]; at 3.7 µM): -3% (inactive) | growth inhibition ([7]; at 11.0 µM): 2% (inactive) | growth inhibition ([7]; at 33.0 µM): 35% (inactive) | growth inhibition ([7]; at 100.0 µM): 88% (active) | growth inhibition ([8]; at 1.2 µM): -5% (inactive) | growth inhibition ([8]; at 3.7 µM): 10% (inactive) | growth inhibition ([8]; at 11.0 µM): -5% (inactive) | growth inhibition ([8]; at 33.0 µM): 30% (inactive) | growth inhibition ([8]; at 100.0 µM): 81% (active) | growth inhibition ([9]; at 1.2 µM): 0% (inactive) | growth inhibition ([9]; at 3.7 µM): 2% (inactive) | growth inhibition ([9]; at 11.0 µM): 10% (inactive) | growth inhibition ([9]; at 33.0 µM): 47% (inactive) | growth inhibition ([9]; at 100.0 µM): 84% (active) | growth inhibition [10, 17]: -122% (inactive) and -22% (inactive) | growth inhibition [10, 18]: -79% (inactive) and 51% (inactive) | growth inhibition ([10]; at 50.0 µM): 63.5% (inactive) and 96.8% (active) | growth inhibition ([11]; at 1.2 µM): 0% (inactive) | growth inhibition ([11]; at 3.7 µM): -1% (inactive) | growth inhibition ([11]; at 11.0 µM): 8% (inactive) | growth inhibition ([11]; at 33.0 µM): 52% (inactive) | growth inhibition ([11]; at 100.0 µM): 86% (active)
